The results in this text go back to PubChem BioAssay AID2016 (NMMLSC, 2009).

The whole screen tested about 330,000 compounds, of which about 1,700 (0.52%) were called active. What follows is part of a selection rich in actives, with near analogues and random picks from the rest. Values without a mark were called inactive.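 How the source made its calls: active means GFP response versus DMSO above a set limit, roughly screen mean plus 3 SD (cut at about 180% in these data); inconclusive means fewer than 70 cells counted for a yeast strain; inactive means the rest.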

The assay can be described thus: TOR pathway GLN3 branch reporter MEP2-GFP changes – S. cerevisiae, multiplex flow cytometry, MLPCN library, primary screen (AID 2016).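 Further: median GFP fluorescence of the barcode-gated MEP2-GFP cells per well.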 The note with it: S. cerevisiae MEP2-GFP strain, 3 h, at 10 µM, active compounds read high. Background: In flow cytometry, cells or beads pass a laser one at a time.
As to `Cc1cccc2c(CCN)c[nH]c12`, the GFP response vs DMSO was 105%.

`C/C(CCc1c[nH]c2ccccc12)=N\O`: the GFP response vs DMSO is 105%.

For the compound `NCCc1c[nH]c2ccc(O)cc12`, the GFP response vs DMSO is 206% [may fluoresce violet] (active).

Turning to `COC1=CC=C2[C@H]3Cc4ccc(OC)c5c4[C@@]2(CCN3C)C1O5` (stereo not given in full), the GFP response vs DMSO was 106%.

Take `CCCOC(=O)C1C2c3ccccc3C(c3ccccc32)C1C(=O)O` (stereo not given): the GFP response vs DMSO is 99.1%.
